# Screening data from PubChem.
# RGS4 inh: human RGS4 inhibition | P49798 | Transcreener GDP fluorescence polarization, RGS4-accelerated GTP hydrolysis | Potency, µM (highest dose often 114 µM), without a hit: at the top dose activity change, negative = inhibition, usual class: inhibitors | hit rate 0.039% among 390,000 | AID 504845; note: potency is the fitted concentration of half-maximal effect; % is set by controls: 0 for no effect and ±100 for the full control effect; nearly all actives have a fitted effect of over 75% in size
# Target sequence (P49798 whole entry, looked up): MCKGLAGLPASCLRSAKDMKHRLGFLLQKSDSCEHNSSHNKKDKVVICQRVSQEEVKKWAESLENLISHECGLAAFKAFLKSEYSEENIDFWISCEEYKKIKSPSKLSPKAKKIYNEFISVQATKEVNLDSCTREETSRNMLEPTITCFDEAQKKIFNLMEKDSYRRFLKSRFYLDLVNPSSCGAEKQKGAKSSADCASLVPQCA
#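 MLSMR compounds (23 nl, pin-transferred) preincubated 10 min at room temperature with a 500nM (2x) first reagent, then RGS4 at 900nM (2x) plus Transcreener GDP mix added; fluorescence polarization (620/688 nm) read before and after 90 min at 30 °C.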
# PTHR1 agonist: PTHR1 (human) receptor agonism; Potency, µM (top dose mostly 115 µM), for the others: at the highest dose activation, most hits filed as activators; HEK293 GP2 PTHR1 cells, GloSensor cAMP luminescence, 1 h; hit rate 0.075% among 410,000; AID 743266; note: potency is the fitted concentration of half-maximal effect; nearly all actives have a fitted effect of over 55% in size
#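 HEK-293-derived GP2 cells expressing PTHR1 and a GloSensor cAMP reporter, 3,000/well, plated overnight, given luciferin plus IBMX (each 0.5 mM as added) for 1 h at 37 °C, then compound for 1 h at 37 °C. Luminescence was read after 15 min at room temperature.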
# BRCA1 expr act: activators of BRCA1 expression. MCF7-BRCA1-FFLuc reporter, luminescence, 48 h; response scale: scaled: vehicle 0%, 10 µM genistein 100%. Potency, µM (highest dose often 46.1 µM), for the others: at the top dose activation, hits mostly activators. hit rate 1.1% among 380,000. AID 624202; note: potency is the fitted concentration of half-maximal effect; nearly all actives have a fitted effect of over 80% in size
#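 MCF7 cells carrying a BRCA1-firefly luciferase reporter (2000 cells/well, phenol-red free MEM) were attached for 2 h at 37 °C, then given compounds for 48 h. Luminescence was read 15 min after luciferase reagent; activity normalized to genistein (10 microM) and DMSO.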
# LDHA inh: inhibitors of human lactate dehydrogenase A; purified LDHA, NADH/diaphorase-resazurin fluorescence; hits give low values; activity change, % (values are at about 110 or 230 µM); P00338; hit rate 0.15% among 480,000; in the data active = activity change below about -30%; inconclusive = mostly about -25% to -30%;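 note: plate controls were DMSO wells for no effect and wells without enzyme for full effect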
#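 Remaining NADH was detected by diaphorase (0.133 mg/mL) converting 37 µM resazurin to fluorescent resorufin, read at 0 and 20 minutes. The preceding 5-minute room-temperature reaction used 2 nM LDHA, 0.2 mM sodium pyruvate and 0.06 mM NADH at pH 7.4.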
# p53 reactivator: re-activators of mutant p53; AID 504706; Potency, µM (titrated, usually from 92.2 µM), inactives show top-dose activity change, positive = activation, usual class: activators; H1299 p53-A138V BP100-luciferase reporter, luminescence, 24 h; hit rate 0.063% among 320,000; note: potency is the fitted concentration of half-maximal effect; % of control where 0% means no effect; nearly all actives have a fitted effect of over 45% in size
#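 p53-null H1299 cells stably carrying temperature-sensitive p53-A138V and a BP100-luciferase reporter were pinned with compounds (4-point, 1:5 series) and held 24 hrs at 37 deg C. Luminescence was read 10 min after detection reagent.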
# Numbers without * were called inactive; i = inactive; ? = inconclusive; / = no result given; [ ] = remark or other dose. A selection: hits, their analogues and other compounds. The true share with any hit is near 1.1%. Unless noted, calls come from the whole dose curve; as a rule, active = well fitted curve in the direction sought with a large enough effect; inconclusive = small, poorly fitted or top-dose-only effect, or another doubt; inactive = no such curve, though single readings can be large; an effect the other way counts as inactive or inconclusive.
SMILES,RGS4 inh,PTHR1 agonist,BRCA1 expr act,LDHA inh,p53 reactivator
CCOc1ccc2c(c1)cc(C(=O)Nc1ccccc1OCC)n2C,/,/,/,-33*,/
CCCCn1c(CN2CCc3ccccc3C2)nc2c1c(=O)[nH]c(=O)n2Cc1ccccc1,/,/,/,8,/
CCn1ncc2c(C(=O)Nc3ccc(OC(F)F)cc3)cc(-c3cccs3)nc21,/,/,/,3,/
Cc1ccc(-c2cc(C(=O)NCc3ccco3)no2)cc1,10%,-6%[57.5 µM],4µM*,-4,?
CCN(c1ccccc1)c1nc2ccsc2c(=O)s1,9%,-6%[57.5 µM],34%,-12,?
NC(N)=N/N=C/C(Br)=C/c1ccccc1,/,/,/,4,/
N=C1SCC(=O)N1c1nc(-c2ccccc2)cs1,3%,i,7.9µM*,-8,18%
Clc1ccc(N/N=C/c2ccccc2)cc1Cl,/,/,/,4,/
Cc1nc2nc(N(Cc3ccc(F)cc3)C(=O)c3ccco3)[nH]n2c(=O)c1Cc1ccccc1,/,/,/,-13,/
CCOc1ccc(C(=O)CC2(O)C(=O)Nc3ccc(CC)cc32)cc1 (configuration not stated),/,/,/,5,/
Cc1ccc(NS(=O)(=O)c2cc(-c3cnc(C)o3)ccc2C)c(C)c1,/,/,/,2,/
Cc1ccccc1NC(=O)CSc1ccc(-c2ccc(-n3cccn3)cc2)nn1,-22%,i,0%,-5,-6%
COc1cccc(C(=O)N=c2sc3cc(S(C)(=O)=O)ccc3n2C)c1,2%,25%,6.3µM*,-4,6%
O=C(CSc1nnc(C2CC2)n1C1CC1)c1c[nH]c(C(=O)N2CCCC2)c1,/,/,/,-32*,/
CSc1ccccc1NC(=O)c1ccccc1SC,/,/,/,0,/
c1ccc(CCNc2nc3ccccc3s2)cc1,11%,-4%[57.5 µM],11µM*,-9,17%
O=C1CCN(Cc2ccccc2)CCN1CCSc1ccccc1,8%,-79%,8.9µM*,3,/
N/C(=N\OC(=O)c1ccc2ccccc2c1)c1cccc([N+](=O)[O-])c1,9%,-8%,67%,-8,?
Cc1cc(OCCOCCN(C)C)ccc1Cl,-14%,i,-1%,-6,6%
CC(C(=O)Nc1ccc(F)c(F)c1)N1CCN(C)CC1 (configuration not stated),19%,-2%,-21%,-30*,5%
Nc1nnnn1/N=C/c1ccc(Br)cc1,-9%,i,13%,-11,-10%
Cc1cccc(NC(=O)Nc2nnc([C@@H]3C[C@H](O)[C@@H](CO)O3)s2)c1,/,i,84%,-14,/
Cc1ccccc1C(=O)O/N=C(\N)Cc1cccs1,-2%,-4%,8.9µM*,-4,?
N=C1S/C(=C\c2cn[nH]c2-c2ccc(F)cc2)C(=O)N1c1ccccc1F,-4%,-28%,7.1µM*,1,?
O=C(O)CCn1cc(C(C(=O)O)N2CCCCC2)c2ccc(Br)cc21 (configuration not stated),/,/,/,-9,/
SMILES,RGS4 inh,PTHR1 agonist,BRCA1 expr act,LDHA inh,p53 reactivator
O=C(NC1CCCCC1)C(=S)NCCc1ccccc1,?,-10%,11µM*,-4,-3%
CCC(=O)n1nc(-c2ccco2)nc1SCc1ccccc1,-49%,i,?,-3,?
CC(=O)NCCNC(=O)c1ccc(CSc2ccc(Cl)cc2)cc1,-11%,-7%,11µM*,-1,5%
Cc1ccc(SCCN2CCC(C)CCC2=O)cc1 (configuration not stated),-2%,-29%,8.9µM*,2,/
Clc1cccc(Nc2nnc(-c3ccccc3)c3ccccc23)c1,-200%[56.9 µM],/,-34%,-17,/
Cc1ccccc1NC(=O)CCN1C(=O)c2ccccc2Sc2ncccc21,-12%,16%,/,-11,/
CC(C)Cc1ccc(C(=O)O)s1,/,/,/,19,/
COc1ccccc1OC(=O)COc1ccc(C)cc1Br,/,/,/,3,/
Cc1ccc2nc(-c3ccccn3)oc2c1,5%,-23%,?,-5,4%
O=C(CCSc1ccccc1)Nc1nc2c(s1)CCCC2,1%,-4%[57.5 µM],11µM*,-6,?
O=C(/C=C/c1ccc(O)cc1)c1ccsc1,/,/,/,11,/
COc1ccc2nc(NC(=O)CSc3ncccn3)sc2c1,/,/,/,11,/
Cc1cc(C(=O)Nc2ccc3[nH]ccc3c2)no1,2%,i,6.3µM*,-8,8%
O=C(Nc1ccc(Br)cc1)c1ccccc1Br,5%,-17%,1.1µM*,-2,/
O=C(NCCc1ccccc1)c1ccc(Br)o1,6%,-42%,7.1µM*,-8,?
Clc1ccc2c(NN=C3CCCC3)ccnc2c1,/,/,/,2,/
Cc1ccc(S(=O)(=O)Nc2ccc3oc(C)nc3c2)cc1,/,/,/,20,/
COc1ccc(O)c(/C=N/N2CCCCC2)c1,-4%[56.9 µM],-25%,10µM*,5,25%
O=C(Nc1ccc(Oc2ccccc2)cc1)c1ccc(Cn2c(=O)[nH]c3ccsc3c2=O)cc1,-32%,i,-44%,-24,-7%
O=C(Nc1ccn(Cc2ccc(Cl)cc2)n1)c1ccccc1,29%,-42%,7.9µM*,-7,3%
CCCCCCCn1c(SCC(N)=O)nc2c1c(=O)[nH]c(=O)n2C,/,/,/,-1,/
COc1ccc(N2C(=O)c3ccccc3NC2(C)C)cc1,13%,-14%,10µM*,-13,?
Oc1ccc(/C=N/NC(=S)Nc2cccnc2)cc1,-30%,-57%,?,2,8%
CC(C)CCNC(=O)c1ccc2c(Cl)c3c(nc2c1)CCCC3,/,/,/,6,/
O=C(CSc1nnc2sc3ccccc3n12)c1ccco1,-12%,-47%[57.5 µM],13µM*,6,19%
SMILES,RGS4 inh,PTHR1 agonist,BRCA1 expr act,LDHA inh,p53 reactivator
CCOc1cccc(/C=C/c2ccc3cccc(O)c3n2)c1OC,-16%,-9%,-7%,6,13µM*
COc1ccc2nc(NC(=S)NC(=O)c3ccco3)sc2c1,5%,-14%,5µM*,0,30%
O=C(COc1ccc2c(c1)OCO2)Nc1nccs1,8%,-30%,3.2µM*,0,18%
Cc1[nH]nc(SCC(=O)N2CCCCC2)c1[N+](=O)[O-],-31%,i,21%,-6,27%
CC(C)c1ccc(Nc2n[nH]c(=S)s2)cc1,/,-2%,2.5µM*,-13,/
O=C(Cn1nnc(-c2ccc3c(c2)OCO3)n1)Nc1ccccc1C(=O)O,-10%,-26%,11µM*,-4,19%
O=C(NCc1ccc(Cl)cc1Cl)Nc1ccccc1,-9%,-20%,?,3,/
